Assay outcomes from PubChem.
A549 viability – Nrf2 qHTS screen for inhibitors: counterscreen for cytotoxicity | A549 ARE-Fluc cells, CellTiter-Fluor viability, 18-24 h | Potency, µM (series often up to 46 µM), without a hit: at the highest dose activity change, negative = cytotoxicity, actives largely listed as inhibitors | actives 0.16% (n = 390,000) | AID 504648, 2011; note: potency is the fitted concentration of half-maximal effect
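A549 ARE_Fluc cells in 5% FBS OPTI-MEM were exposed to compounds in concentration-response for 18-24 h at 37 deg C. Viability was read by CellTiter-Fluor fluorescence (Ex 405/Em 525) after 30 min, before the luciferase read.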
KB-V1 cytotox – qHTS assay for MDR1-selective chemotherapeutics: Primary screen using the drug-selected MDR subline cells KB-V1; KB-V1 MDR cells viability, CellTiter-Glo, 72 h; Potency, µM (top dose mostly 46.1 µM), most hits filed as cytotoxic; actives 3.4% (n = 400,000); AID 1347076, 2019; note: potency is the fitted concentration of half-maximal effect; nearly all actives have a fitted effect of over 60% in size
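KB-V1, DMEM (no phenol red) + 10% FBS; cpd pin-transferred, titration series; 72 h, 37 degrees C; CellTiter-Glo, luminescence. Data normalized, curve-fit.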
KB-3-1 cytotox – qHTS assay for MDR1-selective chemotherapeutics: Primary screen using the parental adenocarcinoma cell KB-3-1. KB-3-1 viability, CellTiter-Glo ATP luminescence, 72 h. Potency, µM (highest dose often 46.1 µM), actives largely listed as cytotoxic. actives 1.4% (n = 400,000). AID 1347075, 2019; note: potency is the fitted concentration of half-maximal effect; nearly all actives have a fitted effect of over 60% in size
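Screening of KB-3-1 cells (DMEM, 10% FBS, phenol-red free) ran from lowest to highest compound concentration; after 72 h at 37 °C viability was read luminescently and curves fitted.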
PI4K2A block – qHTS for small molecular inhibitors of PI4K2A; Phosphatidylinositol 4-kinase type 2-alpha (Homo sapiens), Q9BTU6; purified PI4K2A, ADP-Glo luminescence, 1 h; active compounds read low; activity change, negative = inhibition, % at 76.9 µM; actives 0.13% (n = 420,000); AID 1346378, 2018; in the data active = activity change below about -50%; inconclusive = mostly about -30% to -49%;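 note: -100% = wells without enzyme as full effect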
Target sequence (Q9BTU6 whole entry, looked up): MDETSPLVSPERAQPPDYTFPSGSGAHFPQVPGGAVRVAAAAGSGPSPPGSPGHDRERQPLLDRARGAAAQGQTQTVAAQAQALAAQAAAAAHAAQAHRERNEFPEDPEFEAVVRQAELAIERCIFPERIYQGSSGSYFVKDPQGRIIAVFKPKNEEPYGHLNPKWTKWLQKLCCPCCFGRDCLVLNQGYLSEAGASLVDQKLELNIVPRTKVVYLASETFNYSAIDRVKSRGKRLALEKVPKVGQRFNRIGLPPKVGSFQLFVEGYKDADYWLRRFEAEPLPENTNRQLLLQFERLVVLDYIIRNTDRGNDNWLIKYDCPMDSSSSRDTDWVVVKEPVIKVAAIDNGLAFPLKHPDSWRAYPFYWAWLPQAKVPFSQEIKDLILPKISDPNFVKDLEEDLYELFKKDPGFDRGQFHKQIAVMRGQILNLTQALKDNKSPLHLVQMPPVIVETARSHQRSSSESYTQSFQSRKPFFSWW
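Compounds are screened against recombinant PI4K2A using PI as substrate and ATP, the latter dispensed at 300 microM. Reactions run one hour at ambient temperature before ADP-Glo detection; full inhibition defined by wells lacking enzyme.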
Giardia kill – Small Molecules that selectively kill Giardia lamblia: qHTS | Giardia lamblia trophozoite viability | activity change, % at 7.66 µM, hits read low | actives 0.15% (n = 340,000); in the data active = activity change below about -80%; inconclusive = between about -30% and that limit;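 note: parasites exposed to compound for two days anaerobically before the ATP read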
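Trophozoite viability was measured as ATP-dependent luminescence, read 15-30 min after reagent addition. Before that, parasites at 100 cells/well were exposed to compounds for 48 h, anaerobically, at 37 deg C.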
Nrf2 inh – Nrf2 qHTS screen for inhibitors | actives 2.1% (n = 360,000) | A549 ARE-Fluc reporter, luciferase luminescence, 18-24 h | Potency, µM (doses to about 46 µM), for inactives: at the top dose activity change, negative = inhibition, hits mostly inhibitors; note: potency is the fitted concentration of half-maximal effect; nearly all actives have a fitted effect of over 60% in size
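In this cell-based qHTS, ARE-driven firefly luciferase in A549 cells reports Nrf2 activity; the luminescent signal after BugLite lysis is the measured value, with a prior CellTiter-Fluor read for cell health.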
Numbers without * were called inactive. This is a sample that favours compounds with a hit; in the whole collection about 5.7% have one here. Unless noted, calls come from the whole dose curve; as a rule, active = well fitted curve in the direction sought with a large enough effect; inconclusive = small, poorly fitted or top-dose-only effect, or another doubt; inactive = no such curve, though single readings can be large; an effect the other way counts as inactive or inconclusive. Unless noted, % is set by controls: 0 for no effect and ±100 for the full control effect.

What do the screens show for `CCC(C)(C)C1CCc2[nH]nc(C(=O)NCCN3CCOCC3)c2C1` (centres undefined)?
A549 viability: 2%; KB-V1 cytotox: inactive; KB-3-1 cytotox: inactive; PI4K2A block: -1; Giardia kill: 6; Nrf2 inh: 14%

Results for CN(Cc1c(F)cccc1Cl)c1ccc(S(=O)(=O)N2CCOCC2)cn1 ?
A549 viability: -11%; KB-V1 cytotox: 18µM*; KB-3-1 cytotox: inconclusive; PI4K2A block: 2; Giardia kill: 29; Nrf2 inh: -18%

What do the screens show for `Cn1c(=O)c2[nH]c(C3CCCC3)nc2n(C)c1=O`?
A549 viability: -9%; KB-V1 cytotox: inactive; KB-3-1 cytotox: inactive; PI4K2A block: -1; Giardia kill: -1; Nrf2 inh: 6.5µM*

What do the screens show for `C=CCN(C(=O)C1CC(=O)N(C2CCCC2)C1)c1nc(-c2ccc(S(C)(=O)=O)cc2)cs1` (centres undefined)?
A549 viability: -19%; KB-V1 cytotox: 2.9µM*; KB-3-1 cytotox: 18µM*; PI4K2A block: 4; Giardia kill: 0; Nrf2 inh: inconclusive

How did CC(C)Cn1c(=O)c(C(=O)Nc2cnccn2)c(O)c2ccccc21 do in these assays?
A549 viability: -1%; KB-V1 cytotox: inactive; KB-3-1 cytotox: inactive; PI4K2A block: 2; Giardia kill: -4; Nrf2 inh: 1%

How did OCC[N+]1(CCc2ccccc2)CCOCC1 do in these assays?
KB-V1 cytotox: inactive; KB-3-1 cytotox: inactive

What do the screens show for `Cc1cc(C)c(S(C)(=O)=O)c(Oc2ccc(C(C)(C)C)cc2)n1`?
A549 viability: 0%; KB-V1 cytotox: 16µM*; KB-3-1 cytotox: inactive; PI4K2A block: 8; Giardia kill: -1; Nrf2 inh: inconclusive

What do the screens show for `CC(=O)Nc1ccc(C=NN=C2c3ccccc3-c3ccccc32)cc1`?
A549 viability: -22%; KB-V1 cytotox: 18µM*; KB-3-1 cytotox: inactive; PI4K2A block: -2; Giardia kill: -2; Nrf2 inh: -7%

How did CCOC(=O)c1c(C)[nH]c(C)c1C(=O)COC(=O)c1c(OC)cccc1OC do in these assays?
A549 viability: 1%; KB-V1 cytotox: inactive; KB-3-1 cytotox: inactive; PI4K2A block: 1; Giardia kill: 1; Nrf2 inh: -26%

Results for COC(=O)[C@]1(C#N)CC(=O)N(C)[C@@H]1c1ccccc1 ?
PI4K2A block: -6

How did O=C(NCc1ccccc1)N1CCN(Cc2nc3ccccc3c(=O)[nH]2)CC1 do in these assays?
PI4K2A block: -2

Results for CN(C1CCCCC1)S(=O)(=O)c1ccc(C(=O)N2CCN(c3nc4ccccc4s3)CC2)cc1 ?
A549 viability: -4%; KB-V1 cytotox: 2.6µM*; KB-3-1 cytotox: inactive; PI4K2A block: 5; Giardia kill: 4; Nrf2 inh: inconclusive

How did Cc1cc(C)cc(OCc2cc(=O)n3c4c(sc3n2)CCCC4)c1 do in these assays?
A549 viability: -2%; KB-V1 cytotox: inconclusive; KB-3-1 cytotox: inactive; PI4K2A block: -1; Nrf2 inh: -3%

How did Cc1[nH]n(-c2ccc([N+](=O)[O-])cc2)c(=O)c1C=NCCN1CCN(C(=O)c2ccc(F)cc2)CC1 do in these assays?
A549 viability: -3%; KB-V1 cytotox: inactive; KB-3-1 cytotox: inactive; PI4K2A block: -1; Giardia kill: -9; Nrf2 inh: 3%

How did C[N+]1(CC(=O)c2ccc(Cl)cc2)CCOCC1 do in these assays?
KB-V1 cytotox: inactive; KB-3-1 cytotox: inactive

Results for CCOc1ccc(NC(=O)CSc2cn(CC(=O)N3CCOCC3)c3ccccc23)cc1 ?
A549 viability: -1%; PI4K2A block: -2; Nrf2 inh: 22%

Results for Cc1oc(-c2ccccc2Cl)nc1CSCC(=O)NC1CC1 ?
A549 viability: -14%; KB-V1 cytotox: 13µM*; KB-3-1 cytotox: inactive; PI4K2A block: 1; Giardia kill: 0; Nrf2 inh: 0%

How did FC(F)(F)c1nc2ccccc2n2c(-c3ccc(Cl)cc3)nnc12 do in these assays?
A549 viability: 5.8µM*; KB-V1 cytotox: 5.8µM*; KB-3-1 cytotox: 4.6µM*; PI4K2A block: -4; Giardia kill: 3
